Laboratory results taken from paper PMC5540273 (PLoS ONE, 2017).

How the values were obtained:
Details in all cases: concentration: 1 μM, replicates: in singlicate; n = 1
ACVR2A = tested on: ACVR2A
ACVR2B = tested on: ACVR2B
ACVRL1 = tested on: ACVRL1
ADCK3 = tested on: T1, ADCK3
T1 construct: gene CABC1

ADCK4 = tested on: ADCK4
AKT1 = tested on: AKT1
AKT2 = tested on: AKT2
AKT3 = tested on: AKT3
ALK = tested on: ALK
AMPK-alpha1 = tested on: T2, AMPK-alpha1
T2 construct: gene PRKAA1

AMPK-alpha2 = tested on: T3, AMPK-alpha2
T3 construct: gene PRKAA2

ANKK1 = tested on: ANKK1
ARK5 = tested on: T4, ARK5
T4 construct: gene NUAK1

ASK1 = tested on: T5, ASK1
T5 construct: gene MAP3K5

ASK2 = tested on: T6, ASK2
T6 construct: gene MAP3K6

AURKA = tested on: AURKA
AURKB = tested on: AURKB
AURKC = tested on: AURKC
AXL = tested on: AXL
BIKE = tested on: T7, BIKE
T7 construct: gene BMP2K
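Note: KINOMEscan kinase panel screen.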

## Cn1cc(-c2ccc3c(c2)CCN3C(=O)Cc2ccccc2Cl)c2c(N)ncnc21 [GSK2608885]
ACVR2A
  %Inh: 0%
ACVR2B
  %Inh: 13%
ACVRL1
  %Inh: 3%
ADCK3
  %Inh: 1%
ADCK4
  %Inh: 88%
AKT1
  %Inh: 0%
AKT2
  %Inh: 0%
AKT3
  %Inh: 0%
ALK
  %Inh: 0%
AMPK-alpha1
  %Inh: 2%
AMPK-alpha2
  %Inh: 30%
ANKK1
  %Inh: 4%
ARK5
  %Inh: 94%
ASK1
  %Inh: 0%
ASK2
  %Inh: 0%
AURKA
  %Inh: 98%
AURKB
  %Inh: 86%
AURKC
  %Inh: 74%
AXL
  %Inh: 94%
BIKE
  %Inh: 23%

## N#Cc1ccc(-c2cc(-c3c[nH]nc3-c3ccccn3)ccn2)cc1 [GW693028]
ACVR2A
  %Inh: 0%
ACVR2B
  %Inh: 40%
ACVRL1
  %Inh: 0%
ADCK3
  %Inh: 0%
ADCK4
  %Inh: 20%
AKT1
  %Inh: 0%
AKT2
  %Inh: 0%
AKT3
  %Inh: 0%
ALK
  %Inh: 25%
AMPK-alpha1
  %Inh: 0%
AMPK-alpha2
  %Inh: 49%
ANKK1
  %Inh: 0%
ARK5
  %Inh: 27%
ASK1
  %Inh: 0%
ASK2
  %Inh: 0%
AURKA
  %Inh: 0%
AURKB
  %Inh: 32%
AURKC
  %Inh: 0%
AXL
  %Inh: 0%
BIKE
  %Inh: 11%

## O=C(Nc1cccc(-c2nn3ncccc3c2-c2ccnc(Nc3cccc(C(F)(F)F)c3)n2)c1)c1c(F)cccc1F [GSK299495]
ACVR2A
  %Inh: 0%
ACVR2B
  %Inh: 0%
ACVRL1
  %Inh: 0%
ADCK3
  %Inh: 1%
ADCK4
  %Inh: 28%
AKT1
  %Inh: 0%
AKT2
  %Inh: 1%
AKT3
  %Inh: 0%
ALK
  %Inh: 22%
AMPK-alpha1
  %Inh: 0%
AMPK-alpha2
  %Inh: 15%
ANKK1
  %Inh: 0%
ARK5
  %Inh: 12%
ASK1
  %Inh: 1%
ASK2
  %Inh: 3%
AURKA
  %Inh: 9%
AURKB
  %Inh: 29%
AURKC
  %Inh: 56%
AXL
  %Inh: 6%
BIKE
  %Inh: 19%

## N#Cc1c(N2CCOCC2)sc(-c2ccn[nH]2)c1-c1ccc(Cl)cc1
ACVR2A
  %Inh: 0%
ACVR2B
  %Inh: 0%
ACVRL1
  %Inh: 0%
ADCK3
  %Inh: 12%
ADCK4
  %Inh: 0%
AKT1
  %Inh: 0%
AKT2
  %Inh: 0%
AKT3
  %Inh: 0%
ALK
  %Inh: 0%
AMPK-alpha1
  %Inh: 9%
AMPK-alpha2
  %Inh: 0%
ANKK1
  %Inh: 0%
ARK5
  %Inh: 0%
ASK1
  %Inh: 0%
ASK2
  %Inh: 0%
AURKA
  %Inh: 44%
AURKB
  %Inh: 4%
AURKC
  %Inh: 0%
AXL
  %Inh: 0%
BIKE
  %Inh: 0%

## Cc1nnc(-c2ccc3occ(-c4ccc(C(C)O)cc4)c3c2)o1 (stereo not shown)
ACVR2A
  %Inh: 9%
ACVR2B
  %Inh: 27%
ACVRL1
  %Inh: 8%
ADCK3
  %Inh: 0%
ADCK4
  %Inh: 0%
AKT1
  %Inh: 17%
AKT2
  %Inh: 0%
AKT3
  %Inh: 4%
ALK
  %Inh: 0%
AMPK-alpha1
  %Inh: 0%
AMPK-alpha2
  %Inh: 14%
ANKK1
  %Inh: 3%
ARK5
  %Inh: 35%
ASK1
  %Inh: 0%
ASK2
  %Inh: 11%
AURKA
  %Inh: 13%
AURKB
  %Inh: 27%
AURKC
  %Inh: 23%
AXL
  %Inh: 3%
BIKE
  %Inh: 18%

## Cl.Oc1cccc(Nc2ccnc3cc(-c4ccncc4)ccc23)c1 [GW494601]
ACVR2A
  %Inh: 97.2%
ACVR2B
  %Inh: 95%
ACVRL1
  %Inh: 81%
ADCK3
  %Inh: 1%
ADCK4
  %Inh: 68%
AKT1
  %Inh: 0%
AKT2
  %Inh: 0%
AKT3
  %Inh: 0%
ALK
  %Inh: 47%
AMPK-alpha1
  %Inh: 0%
AMPK-alpha2
  %Inh: 0%
ANKK1
  %Inh: 43%
ARK5
  %Inh: 9%
ASK1
  %Inh: 0%
ASK2
  %Inh: 0%
AURKA
  %Inh: 23%
AURKB
  %Inh: 43%
AURKC
  %Inh: 32%
AXL
  %Inh: 21%
BIKE
  %Inh: 7%

## COc1ccc(CNC(=O)NC2CCN(c3ccnc(Nc4ccc(OC)cc4)n3)C2)cc1 (stereo not shown) [GSK1379727]
ACVR2A
  %Inh: 0%
ACVR2B
  %Inh: 0%
ACVRL1
  %Inh: 0%
ADCK3
  %Inh: 3%
ADCK4
  %Inh: 59%
AKT1
  %Inh: 0%
AKT2
  %Inh: 0%
AKT3
  %Inh: 0%
ALK
  %Inh: 28%
AMPK-alpha1
  %Inh: 0%
AMPK-alpha2
  %Inh: 0%
ANKK1
  %Inh: 0%
ARK5
  %Inh: 0%
ASK1
  %Inh: 0%
ASK2
  %Inh: 0%
AURKA
  %Inh: 5%
AURKB
  %Inh: 22%
AURKC
  %Inh: 56%
AXL
  %Inh: 7%
BIKE
  %Inh: 11%

## Cc1ccc(NC(=O)c2ccnc(N3CCN(C)CC3)c2)cc1-c1ccc(C(=O)NCC2CC2)cc1 [GW775604]
ACVR2A
  %Inh: 16%
ACVR2B
  %Inh: 0%
ACVRL1
  %Inh: 0%
ADCK3
  %Inh: 1%
ADCK4
  %Inh: 0%
AKT1
  %Inh: 0%
AKT2
  %Inh: 0%
AKT3
  %Inh: 6%
ALK
  %Inh: 0%
AMPK-alpha1
  %Inh: 0%
AMPK-alpha2
  %Inh: 0%
ANKK1
  %Inh: 0%
ARK5
  %Inh: 0%
ASK1
  %Inh: 0%
ASK2
  %Inh: 0%
AURKA
  %Inh: 0%
AURKB
  %Inh: 2%
AURKC
  %Inh: 0%
AXL
  %Inh: 0%
BIKE
  %Inh: 0%

## O=C(c1ccc(-c2cc(-c3c[nH]nc3-c3ccccn3)ccn2)cc1)N1CCOCC1 [GW812171]
ACVR2A
  %Inh: 0%
ACVR2B
  %Inh: 0%
ACVRL1
  %Inh: 0%
ADCK3
  %Inh: 0%
ADCK4
  %Inh: 0%
AKT1
  %Inh: 5%
AKT2
  %Inh: 0%
AKT3
  %Inh: 0%
ALK
  %Inh: 5%
AMPK-alpha1
  %Inh: 19%
AMPK-alpha2
  %Inh: 22%
ANKK1
  %Inh: 14%
ARK5
  %Inh: 0%
ASK1
  %Inh: 0%
ASK2
  %Inh: 0%
AURKA
  %Inh: 13%
AURKB
  %Inh: 33%
AURKC
  %Inh: 0%
AXL
  %Inh: 0%
BIKE
  %Inh: 0%

## c1ccc(-c2cc(-c3c[nH]nc3-c3ccccn3)ccn2)cc1 [GW576604]
ACVR2A
  %Inh: 0%
ACVR2B
  %Inh: 42%
ACVRL1
  %Inh: 0%
ADCK3
  %Inh: 1%
ADCK4
  %Inh: 12%
AKT1
  %Inh: 0%
AKT2
  %Inh: 0%
AKT3
  %Inh: 0%
ALK
  %Inh: 14%
AMPK-alpha1
  %Inh: 0%
AMPK-alpha2
  %Inh: 0%
ANKK1
  %Inh: 0%
ARK5
  %Inh: 0%
ASK1
  %Inh: 4%
ASK2
  %Inh: 0%
AURKA
  %Inh: 14%
AURKB
  %Inh: 0%
AURKC
  %Inh: 3%
AXL
  %Inh: 0%
BIKE
  %Inh: 23%

## O=C(NOCC1CC1)c1ccc(F)c(F)c1Nc1ccc(I)cc1Cl
ACVR2A
  %Inh: 0%
ACVR2B
  %Inh: 0%
ACVRL1
  %Inh: 0%
ADCK3
  %Inh: 0%
ADCK4
  %Inh: 0%
AKT1
  %Inh: 0%
AKT2
  %Inh: 0%
AKT3
  %Inh: 0%
ALK
  %Inh: 0%
AMPK-alpha1
  %Inh: 0%
AMPK-alpha2
  %Inh: 0%
ANKK1
  %Inh: 0%
ARK5
  %Inh: 0%
ASK1
  %Inh: 0%
ASK2
  %Inh: 0%
AURKA
  %Inh: 0%
AURKB
  %Inh: 0%
AURKC
  %Inh: 20%
AXL
  %Inh: 2%
BIKE
  %Inh: 43%
